Measured values taken from PubChem BioAssay (NCI).
This is part of a sample that, as a whole, favours compounds with a hit. Of some 83,000 tested, about 20% had one in any assay.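 In brief: 96-well plates, 48 h treatment, single concentration, percent growth endpoint.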 A number with no mark means an inactive call. The source made the active and inactive calls.

Test system: SK-MEL-5 melanoma
Test: NCI-60 one-dose screen, 48 h (100 = growth as untreated, 0 = no growth, -100 = all killed)
Conditions: 10 µM unless noted
Description: Growth inhibition of the SK-MEL-5 human tumor cell line is measured as a screen for anti-cancer activity. Cells are grown in 96 well plates and exposed to the test compound for 48 hours. Compounds are tested at a single concentration, which is 10^-5 M for most compounds. The reported endpoint is percent growth (GI% or GIPRCNT), where numbers from 0 - 100% represent growth inhibition, and numbers from -100% - 0 represent cell death. For example, a value of 40 represents 60% growth inhibition. A value of 0 means no net growth occurred over the course of the experiment. A value of -40 indicates 40% of cells at the beginning of the experiment died by the end of the experiment. A value of -100 means all cells are dead at the end of the experiment.
NCI-60 Human Tumor Cell Lines Screen was performed using the standard one-dose NCI protocol, which is described in more detail at https://dtp.cancer.gov/discovery_development/nci-60/default.htm.
Compounds with GIPRCNT values below 10 were considered active. Activity score was based on GIPRCNT using the following formula: […]
Score is 0 for GIPRCNT values of 100 or above, 50 for GIPRCNT values of 0, and 100 for GIPRCNT values of -100.

Row | Structure (SMILES) | growth
1 | Fc1ccc2[nH]cc(-c3nc(-c4c[nH]c5ccncc45)cs3)c2c1 | -94.6% (active)
2 | COc1ccc(CCN(CC(=O)N(CC(N)=O)C2CCC[C@@H]2OCc2ccccc2)C(=O)CN(C(=O)CN(CCc2ccc(Cl)cc2)C(=O)CN(C(=O)CN(C)Cc2ccccc2F)[C@H](C)C2CCCCC2)[C@H](C)C2CCCCC2)cc1OC (stereo not given in full) | -41.8% (active)
3 | CSc1nc(C)c([N+](=O)[O-])c(N)n1 | 102%
4 | C#CCNC(=O)[C@]1(C)CCC[C@@]2(C)[C@H]1CC=C1C=C(C(C)C)CC[C@@H]12 | 102%
5 | Cc1ccc(-c2nc(-c3cn(C)c4ncccc34)cs2)cc1 | -84.9% [100 µM] (active)
6 | CCOC(=O)c1c(C)c2c(n1Cc1ccccc1)CSCC2=O | -86.5% [100 µM] (active)
7 | COc1cccc(CCNc2ncnc3c2ncn3Cc2nnc3c4ccccc4c(Cl)nn23)c1 | 77.1%
8 | CCOc1ccc(-n2nc(C(=O)NCc3ccccc3OC)nc2-c2cc(OC)c(OC)c(OC)c2)cc1 | -1.22% (active)
9 | Cc1c2ccncc2c(C)c2c1c1cc(CO)ccc1n2C | 6.31% (active)
10 | CC(=O)c1sc2sc(C(C)=O)c(C)c2c1C | 98.2%
11 | O=C(CSc1nnc(-c2cc(-c3ccccc3)nc3ccccc23)n1-c1ccccc1)Nc1ccc(C(=O)/C=C/c2ccc(Cl)cc2)cc1 | 91.4%
12 | CN(C)c1ccc(/C=C(\C#N)c2cc3ccccc3[nH]2)cc1 | 13%
13 | COc1cc(NC(=O)c2cncnc2Nc2ccc3c(ccn3Cc3ccccn3)c2)cc(OC)c1 | 35.4%
14 | CCOC(=O)CC1CSC(Nc2ccccc2)=N1 (stereo not given) | 103%
15 | Clc1c(Cl)[n+](Cc2ccc3ccccc3c2)cn1Cc1ccc2ccccc2c1 | -79.7% (active)
16 | O=C1C(Nc2ccccn2)=C(I)C(=O)c2ncccc21 | -98.9% (active)
17 | CCCCNC(=O)Oc1ccc(/C(=C(/C)Cc2ccc(OC)cc2)c2ccc(OCCN3CCCCC3)cc2)cc1 | 57%
18 | Nc1ncnc2c1N=C(c1ccc3c(c1)OCO3)CC(c1cccc(Nc3ccnc4cc(C(F)(F)F)ccc34)c1)N2 (stereo not given) | 84.6%
19 | C/C=C(/C)n1cnc2c(Nc3ccccn3)nc(Cl)nc21 | 101%
20 | CS(=O)(=O)c1ccc(NC(=O)c2ccccc2)nc1 | 101%

Row | Structure (SMILES) | growth
21 | O=S(=O)(NCCCNc1nccc(-c2c(-c3cccc(F)c3)nc3occn23)n1)c1ccc(F)cc1 | 32.7%
22 | COc1cc(-c2nc3cc(Cl)c(Cl)cc3[nH]2)ccc1OCC(=O)N=Nc1c(O)[nH]c2ccc(Cl)cc12 | -62.9% (active)
23 | C=CC(=O)Nc1ccc(Nc2nccc(-c3ccc(N4CCCC4)c(C#N)c3)n2)cc1 | 15.4%
24 | Fc1ccc(Cn2cc(CSc3nc4ccccc4o3)nn2)cc1 | 110%
25 | CCCCCCCCCCCCCCCCCCOc1ccccc1CC(=O)NCC[N+]1(C)CCCCC1 | 82.1%
26 | N#Cc1cncc(-c2ccc3ncnc(Nc4cccc(Cl)c4)c3c2)c1 | 75.4%
27 | C[C@@H]1O[C@@H](O[C@@H]2C[C@H](c3ccc4c(c3O)C(=O)C3=C(C4=O)[C@@]4(O)C(=O)C[C@](C)(O)C[C@@]4(O)C=C3)O[C@H](C)[C@H]2O)CC[C@@H]1O[C@H]1C[C@@H](O)[C@H](O)[C@@H](C)O1 | 101%
28 | COc1cc2c(cc1OCCCCN1CCN(C(=S)SCCC(C#N)(c3ccccc3)c3ccccc3)CC1)N=C[C@@H]1CCCN1C2=O | -98.3% (active)
29 | COc1ccc(/C=C2\COc3ccc(O)cc3C2=O)cc1 | 99.3%
30 | C=C(CNCCO)[C@@H]1CC[C@]2(CO)CC[C@]3(C)[C@H](CC[C@@H]4[C@@]5(C)CCC(N)C(C)(C)[C@@H]5CC[C@]43C)[C@@H]12 (stereo not given in full) | -87.8% (active)
31 | Cc1cc(Nc2ccc(C(=O)N3CCCC3)cc2)nc(NCCCNc2ccnc3cc(Cl)ccc23)n1 | 92.3%
32 | CCOC(=O)C(=CNc1cnc(Nc2ccc(N3CCOCC3)cc2)nc1Oc1ccc(OC)cc1)C(=O)OCC | 74%
33 | O=C1/C(=C/c2ccccn2)NC(=S)N1c1ccccc1Cl | 57.9%
34 | CCOC(=O)c1c(C)nc2ccccc2c1/C=C/c1cccs1 | 21%
35 | CCN1CCN(C(=O)[C@]23CC[C@@H](C)[C@H](C)[C@@H]2C2=CC[C@@H]4[C@@]5(C)C/C(=C/c6cccnc6)C(=O)C(C)(C)[C@@H]5CC[C@@]4(C)[C@]2(C)CC3)CC1 | -23.4% (active)
36 | CN1CCN(CCCOc2cccc3nc(Nc4ccc(F)c(F)c4)ccc23)CC1 | -100% (active)
37 | NC(=O)c1c(NC(=O)c2cccs2)sc2c1CCC(=O)C2 | 71.5%
38 | COc1cc(OC)c2sc(-c3ccc(-n4cncc4-c4cc(OC)c(OC)c(OC)c4)cc3)nc2c1 | 20.9%
39 | COc1ccc(NC(=O)Nc2ccc(OCCCCCC(=O)NO)cc2)cc1 | 104%
40 | NC(N)=NS(=O)(=O)c1ccc(NC2=C(I)C(=O)c3ncccc3C2=O)cc1 | 97.9%
